# High-throughput results: PubChem, Emory University Molecular Libraries Screening Center
# The sample as a whole holds a higher share of hits than the screen did.
# 14-3-3g Raf: 14-3-3 gamma protein interaction modulation; AID 422; P61981; inhibition, % at 40 µM; FP, 14-3-3gamma / TMR-pS259-Raf peptide binding; actives 0.19% (n = 160,000); in the data active = inhibition above about 30%;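 note: 0% = protein plus tracer without compound and 100% = blank with tracer alone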
# Target sequence (P61981 whole entry, looked up): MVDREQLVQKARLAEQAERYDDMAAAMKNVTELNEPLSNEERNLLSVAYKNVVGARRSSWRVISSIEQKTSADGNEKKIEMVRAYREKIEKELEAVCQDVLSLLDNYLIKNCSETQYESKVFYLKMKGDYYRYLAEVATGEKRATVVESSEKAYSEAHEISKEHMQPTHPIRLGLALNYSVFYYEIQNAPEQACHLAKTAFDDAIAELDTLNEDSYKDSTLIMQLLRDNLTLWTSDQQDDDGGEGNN
# * = called active by the depositor; + = active, no number; ! = not active in a repeat.
SMILES,14-3-3g Raf
Cc1cc(NC(=O)C(CC(C)C)NC(=O)C2CCCCC2)ccc1Br (stereo not given),9
O=[N+]([O-])c1cc(Cl)cc(C=Nc2ccc(Cl)c(-c3nc4ccccc4o3)c2)c1O,-21
COc1ccc(C2C(C(=O)c3cccs3)=C(O)C(=O)N2c2nnc(C)s2)cc1OC (stereo not given),-5
O=C1c2ccccc2-c2nc(-c3ccccc3)cc3cccc1c23,-14
CCCCCn1c2ccccc2c2nc3ccccc3nc21,-3
Cc1nnc(-c2ccccc2)nn1,86*
CCC(=O)Nc1nnc(C(C)C)s1,8
COCCCNC(=O)c1c[nH]c2ccc(S(=O)(=O)N(C)c3c(C)cccc3C)cc2c1=O,-10
CN(C)c1ccc(/C=C2\C(=O)Nc3ccccc32)cc1,38*
CCN(CC)c1ccc(N=C2C(=O)Nc3ccccc32)cc1,-36
Cc1ccc(-c2nc3cc(N=Cc4cc(C)cc([N+](=O)[O-])c4O)ccc3o2)cc1,53*
Cc1cc(N2C(=O)CN(Cc3sccc3C)C2=S)ccc1Cl,0
O=C1C=C(C(F)(F)F)c2ccc(NC3CCCCC3)c3cccc1c23,131*
O=C(CN1C(=O)C2C3C=CC(C3)C2C1=O)N1CCN(c2ccccc2F)CC1 (stereo not given),-1
CCOc1ccc2[nH]c(=O)c(CN(CC3COCCO3)C(=O)C3CC3)cc2c1 (stereo not given),39*
COc1ccc(CNC(=O)Cn2cc3c(n2)CCCCC3)cc1,2
O=C(NCc1ccc(F)cc1)c1cc2nc(-c3cccs3)cc(C(F)(F)Cl)n2n1,5
CCN(C(=O)c1c(Cl)nc(C)c(Cl)c1C)c1ccccc1,-7
O=C(NCc1ccc(F)cc1)C(Sc1ccccc1)c1ccccc1 (stereo not given),-1
O=C(O)CCCNc1cc(N2CCN(c3cccc(C(F)(F)F)c3)CC2)c2noc3c2c1C(=O)c1ccccc1-3,-123
Cc1ccc2nc(-c3ccccn3)c(Nc3ccc4c(c3)OCCO4)n2c1,1
O=C(COc1ccc(Br)cc1)Nc1cccnc1,-11
O=[N+]([O-])c1cc(S(=O)(=O)C(Cl)(Cl)Br)ccc1NC1CCCCC1,-8
Cc1ccc(C)c(CSC2=NCCN2C(=O)c2ccc(Br)o2)c1,-8
COCCCNC(=O)c1cccn2c(=O)c3cc4ccccc4cc3nc12,-12
SMILES,14-3-3g Raf
OC(CN1CCCCC1)CN(c1ccccc1)c1ccccc1 (stereo not given),-6
O=C1NC(c2ccc(C(F)(F)F)cc2)C(C(=O)c2cccs2)C(O)(C(F)(F)F)N1 (stereo not given),2
O=C(Oc1ccc2c(=O)c(-c3ccccc3Cl)coc2c1)c1ccc(F)cc1,-6
CCOC(=O)c1sc2nc(C)n(CC(=O)NCC3CCCC3)c(=O)c2c1C,3
O=C(O)C1Sc2[nH]c(=O)sc2C2c3ccccc3OC(=O)C12 (stereo not given),-34
COc1ccccc1-n1c(C)nc2cc(C(=O)O)ccc21,40*
COc1cc2ccccc2cc1C(=O)Nc1nc2c(s1)CCc1ccccc1-2,6
CCCS(=O)(=O)N1CCCC(C(=O)N2CCN(Cc3ccccc3)CC2)C1 (stereo not given),3
COc1ccc2nc3sc(C(=O)N4CCN(C5CCCCC5)CC4)cc3cc2c1,-14
Cc1nc(N=Nc2ccc(S(=O)(=O)O)cc2S(=O)(=O)O)c(COP(=O)(O)O)c(C=O)c1O,35*
COc1ccc(C)cc1NC(=O)C1CCC(CNS(=O)(=O)c2ccc(Br)s2)CC1 (stereo not given),-53
C=CCSc1nnc2c(n1)OC(c1ccncc1)Nc1ccc(Br)cc1-2 (stereo not given),-25
Fc1ccc(-c2cnc3ccccc3n2)cc1,-9
COC(=O)c1ccc(N=Cc2c(OC(=O)c3cccc([N+](=O)[O-])c3)ccc3ccccc23)cc1,3
CCc1ccc(Nc2nc(-c3cc4cc(OC)ccc4oc3=O)cs2)cc1,-25
Cc1cc(NS(=O)(=O)c2ccc(NC(=O)CCC(=O)O)cc2)no1,37*
Cc1[nH]c(=O)[nH]c(=O)c1NCCO,-4
CCOc1ccc(C=Nc2cc([N+](=O)[O-])ccc2C)c(O)c1,+
Cc1onc(-c2ccccc2Cl)c1C(=O)Nc1cccc(F)c1,-1
CCOc1cccc(C2Nc3ccccc3-c3nnc(SC)nc3O2)c1OC (stereo not given),-1
CCOC(=O)c1cnc2c(C#N)cnn2c1C,141*
Clc1cc2c(cc1CSc1nnnn1-c1ccccc1)OCO2,-1
CSc1nnc2c(n1)OC(c1ccc(C)cc1)Nc1ccccc1-2 (stereo not given),6
CSc1nc2c([nH]c3ccccc32)c(=O)n1-c1cc(C)cc(C)c1,8
CC1(C)CC(N(CCCO)C(=O)c2ccco2)CCO1 (stereo not given),-1
CCOc1cc([N+](=O)[O-])cc(C=Nc2cccc(NC(=O)c3ccccc3)c2)c1O,-74
O=C(O)c1ccccc1C(=O)Nc1ccccc1Oc1ccccc1F,2
CSc1nnc2c(n1)OC(C1CC=C(C)CC1)Nc1ccccc1-2 (stereo not given),37*!
Cc1ccc(C)c(Nc2c([N+](=O)[O-])ccc3nonc23)c1,-13
